HGIII-sPLA2 inh = Inhibits HGIII-sPLA2 liposome hydrolysis, primary screen | Q9NZ20 | QFRET BODIPY PC-A2 liposome hydrolysis, fluorescence | inhibition, % at 12.2 µM | 370,000 compounds, 0.56% hits | AID 743126;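 active = inhibition above mean plus 3 SD of compounds lying within the high and low control bounds, cut at about 19% in these data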;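 also: 0% = median of test compound wells and 100% = no enzyme DMSO wells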
ARNT TACC3 PPI = ARNT/TACC3 interaction disruption; 390,000 compounds, 0.66% hits; inhibition, % at 9.99 µM; AlphaScreen His-ARNT PAS-B/GST-TACC3 binding, luminescence; TACC3 fragment carries E629A point mutation; Q9Y6A5;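 active = mean inhibition of replicates at least 50% and at least half of replicates each reaching 50%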;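 also: 0% = complete ARNT plus TACC3 wells and 100% = ARNT alone without TACC3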
AI-2 QS modul = modulators of Vibrio harveyi AI-2 quorum sensing system; Vibrio harveyi JMH597 AI-2 luminescence/OD600 ratio, 9 h; stronger effect = lower value; strain lacks LuxN and CqsS sensors; 0 = neutral-control median; activity change, % at 7.5 µM; 300,000 compounds, 0.4% hits; in the data active = activity change below about -75%, passing the limit was not always enough;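 also: luminescence divided by OD600 gain over 9 h not by final OD600 alone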
Rin1-Abl PPI inh = human Rin1-Abl interaction inhibition. P00519+Q13671. TR-FRET Rin1/Abl binding, biochemical. inhibition, % at 7.35 µM. 360,000 compounds, 0.4% hits. AID 588664; in the data active = inhibition above about 5%, passing the limit was not always enough
Target sequence (P00519 whole entry, looked up): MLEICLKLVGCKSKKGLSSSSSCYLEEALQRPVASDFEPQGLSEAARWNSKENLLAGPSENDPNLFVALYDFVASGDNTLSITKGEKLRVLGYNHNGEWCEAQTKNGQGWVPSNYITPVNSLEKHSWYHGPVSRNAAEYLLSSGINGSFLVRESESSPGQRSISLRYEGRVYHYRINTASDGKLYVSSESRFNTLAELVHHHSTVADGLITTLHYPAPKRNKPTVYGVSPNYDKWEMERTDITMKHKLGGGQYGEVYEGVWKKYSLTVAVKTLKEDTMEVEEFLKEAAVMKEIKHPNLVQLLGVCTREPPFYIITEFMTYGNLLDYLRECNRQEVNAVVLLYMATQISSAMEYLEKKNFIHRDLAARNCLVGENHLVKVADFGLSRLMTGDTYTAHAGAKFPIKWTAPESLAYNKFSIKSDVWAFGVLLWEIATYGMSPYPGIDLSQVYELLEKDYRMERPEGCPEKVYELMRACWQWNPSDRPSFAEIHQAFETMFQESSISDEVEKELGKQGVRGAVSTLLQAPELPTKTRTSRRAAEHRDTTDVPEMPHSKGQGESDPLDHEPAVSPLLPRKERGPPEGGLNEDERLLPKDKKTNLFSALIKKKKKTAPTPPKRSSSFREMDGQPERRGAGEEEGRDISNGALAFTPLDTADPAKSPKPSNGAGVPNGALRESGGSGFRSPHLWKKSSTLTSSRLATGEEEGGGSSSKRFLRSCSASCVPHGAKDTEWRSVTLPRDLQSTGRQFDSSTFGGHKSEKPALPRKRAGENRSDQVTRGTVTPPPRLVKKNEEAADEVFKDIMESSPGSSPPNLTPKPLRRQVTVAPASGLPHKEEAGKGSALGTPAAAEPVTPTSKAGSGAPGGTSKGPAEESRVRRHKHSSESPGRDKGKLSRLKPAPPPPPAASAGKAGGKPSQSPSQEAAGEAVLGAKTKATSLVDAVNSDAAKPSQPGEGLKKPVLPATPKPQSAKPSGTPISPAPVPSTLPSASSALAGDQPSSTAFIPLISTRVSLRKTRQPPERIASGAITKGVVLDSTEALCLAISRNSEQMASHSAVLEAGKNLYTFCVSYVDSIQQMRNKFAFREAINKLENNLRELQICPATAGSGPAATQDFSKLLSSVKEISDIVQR
Target sequence (Q13671 whole entry, looked up): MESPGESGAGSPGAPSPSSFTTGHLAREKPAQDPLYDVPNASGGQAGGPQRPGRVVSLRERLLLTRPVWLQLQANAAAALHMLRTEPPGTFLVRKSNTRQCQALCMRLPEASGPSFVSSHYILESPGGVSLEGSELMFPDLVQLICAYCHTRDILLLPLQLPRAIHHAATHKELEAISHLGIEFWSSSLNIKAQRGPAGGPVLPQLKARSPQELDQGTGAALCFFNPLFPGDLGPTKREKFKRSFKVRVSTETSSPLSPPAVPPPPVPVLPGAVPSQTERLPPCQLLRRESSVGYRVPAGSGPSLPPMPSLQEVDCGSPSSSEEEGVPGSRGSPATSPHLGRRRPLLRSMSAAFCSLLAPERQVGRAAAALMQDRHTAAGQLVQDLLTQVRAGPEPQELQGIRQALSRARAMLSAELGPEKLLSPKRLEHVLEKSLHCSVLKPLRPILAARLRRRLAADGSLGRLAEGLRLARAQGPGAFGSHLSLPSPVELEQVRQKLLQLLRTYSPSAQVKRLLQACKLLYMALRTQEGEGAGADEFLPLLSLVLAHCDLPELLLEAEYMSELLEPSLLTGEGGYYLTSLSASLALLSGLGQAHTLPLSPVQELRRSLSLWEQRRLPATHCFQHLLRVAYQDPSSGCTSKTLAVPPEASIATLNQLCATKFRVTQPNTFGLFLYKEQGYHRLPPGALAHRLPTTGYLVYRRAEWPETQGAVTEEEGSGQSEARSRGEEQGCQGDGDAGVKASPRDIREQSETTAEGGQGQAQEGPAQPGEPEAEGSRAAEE
An asterisk follows results filed as active; . = no result shown; + = active, no number. A selection: hits, their analogues and other compounds. The true share with any hit is near 1.5%.

SMILES	HGIII-sPLA2 inh	ARNT TACC3 PPI	AI-2 QS modul	Rin1-Abl PPI inh
Nn1cnnc1N/N=C/c1cc(Br)cc(Br)c1O	3.3	48.9*	34.9	-0.8
O=C1CCn2c1c(O)c1ccccc1c2=O	1.3	51.7*	.	4.0
C[C@H](NC(=O)c1ccco1)C(=O)Nc1nc(-c2ccccn2)cs1	3.1	68.2*	.	-0.3
Oc1ccccc1Oc1c(F)c(F)nc(N2CCCC2)c1F	-31.4	.	-93.5*	0.5
O=C(CN1CC(=O)Oc2ccccc21)OCC(=O)c1ccc(Br)cc1	4.0	71.5*	35.1	2.2
COc1ccccc1Nc1nc(-c2c(C)nc3ncccn23)cs1	6.9	45.2*	22.4	-3.3
CNC(=S)/N=C/NOCc1ccc(Cl)cc1Cl	0.4	-7.1	8.0	2.0
NNc1nc2c(Cl)ccc(Cl)c2s1	21.9*	3.0	16.6	-1.6
CCC(=O)N(C)C[C@H]1Oc2cc(C#CC3(O)CCCC3)ccc2S(=O)(=O)N([C@H](C)CO)C[C@H]1C	.	-2.3	.	.
C[C@@H]1CN([C@H](C)CO)C(=O)c2cccc(NC(=O)c3cnccn3)c2O[C@@H]1CN(C)CC1CC1	.	-5.1	.	.
S=C(NCCCn1ccnc1)Nc1cccc(Cl)c1	-5.2	41.6*	20.4	0.1
COc1ccc(OCC(=O)N/N=C/c2cccc3cccnc23)cc1	-15.8	76.9*	21.1	-1.6
COc1cccc2c1O/C(=N\O)C(C(=O)Nc1ccc(C)cc1)C2 (stereo not drawn)	-14.1	-1.4	-88.6*	0.3
COCCCNC(=O)c1ccc2c3c(onc13)-c1ccccc1C2=O	.	31.1*	56.7	-13.7
COc1ccc(CN(C)C[C@@H]2Oc3c(NS(=O)(=O)c4ccc(C)cc4)cccc3C(=O)N([C@@H](C)CO)C[C@H]2C)cc1	.	25.3	.	.
O=C(COC(=O)c1cccc(O)c1)Nc1nnc(-c2ccccc2)o1	-1.7	60.0*	42.1	1.6
CO[C@H]1CN(C)C(=O)c2cc(NS(=O)(=O)CC(F)(F)F)ccc2OC[C@@H](C)N(Cc2ccccn2)C[C@H]1C	.	22.3	.	.
CC(=O)Nc1ccc(S(=O)(=O)Nc2nc3ccccc3nc2Nc2cccc(O)c2)cc1	-26.4	-9.0	23.5	-0.8
c1ccc(NCc2nc(-c3ccccc3)no2)cc1	-0.5	0.9	-86.6*	5.4
N/C(=N\OC(=O)C1CC1)c1ccc([N+](=O)[O-])s1	-3.3	-2.4	-87.8*	-2.9
CC(C)NC(=O)N[C@H]1CC[C@H](CCNC(=O)C2CC2)O[C@@H]1CO	.	-8.2	.	.
O=c1[nH]c(=S)ccn1C1OC(CO)C(O)C1O (stereo not drawn)	7.1	-10.7	-90.7*	-1.8
S=c1[nH]nc(-c2ccccn2)n1/N=C/c1cccs1	-0.6	59.2*	27.2	-0.8
O=C(Cn1cncn1)N/N=C/c1ccncc1	-2.4	-6.5	2.7	-0.6
Cc1ccc(S(=O)(=O)/N=C2/C=C(Sc3ncn[nH]3)C(=O)c3ccccc32)cc1	.	31.7	.	17.0*
SMILES	HGIII-sPLA2 inh	ARNT TACC3 PPI	AI-2 QS modul	Rin1-Abl PPI inh
O=C(CN1CCCC1)N/N=C/c1c(O)ccc2ccccc12	-40.8	58.9*	-33.7	-7.6
O=C([C@H]1[C@H](CO)[C@H]2Cn3c(cccc3=O)[C@H]2N1CCC(F)(F)F)N1CCCCC1	.	+	.	.
COc1cccc(-c2cccc(-c3nc(C(=O)O)cc4c3[C@@H](CCO)N(S(=O)C(C)(C)C)C4)c2)c1 (stereo partly drawn)	.	42.7*	.	.
Cc1cccc(S(=O)(=O)N2C[C@H](O)COC[C@H]3O[C@H](CC(=O)NCc4ccc5c(c4)OCO5)CC[C@@H]32)c1	.	8.0	.	.
N/C(=N/OC(=O)c1ccccc1Cl)c1ncc([N+](=O)[O-])s1	4.7	-5.3	-86.3*	0.9
CC(=O)NC(C)c1cc(F)c2cccnc2c1O (stereo not drawn)	4.4	74.5*	.	-0.3
CCn1c(SCC(=O)Nc2cc(NC(C)=O)ccc2OC)nnc1-c1ccccn1	-2.9	49.6*	9.5	0.7
Cc1ccccc1NC(=O)CSc1n[nH]c(-c2ccccn2)n1	0.6	64.4*	34.7	-2.3
CNC(=O)C[C@H]1CC[C@@H]2[C@H](COC[C@@H](O)CN2C(=O)Nc2ccc3c(c2)OCO3)O1	.	-2.2	.	.
CC(=O)NCC1(c2ccccc2)CCN(CC2COc3ccccc3O2)CC1 (stereo not drawn)	12.5	.	.	5.9
O=C(CCS(=O)(=O)c1ccccc1)Nc1nc(-c2ccccn2)cs1	-4.5	65.4*	22.9	-1.2
O=C(CN1CCOCC1)NNC(=S)Nc1ccc(Cl)cc1	4.1	38.8*	12.1	-0.2
COc1ccc(CC(=O)OCC(=O)Nc2cccc(Br)c2)cc1	-2.4	-7.1	-76.1*	0.3
Cc1ccccc1-c1cnc2c(c1)C(=O)N([C@H](C)CO)C[C@H](C)[C@@H](CN(C)CC1CCCC1)O2	.	-1.8	.	.
CO[C@H]1CN(C)C(=O)c2ccc(NC(=O)Nc3ccccc3F)cc2OC[C@@H](C)N(C(C)=O)C[C@H]1C	.	-2.3	.	.
Cc1cnc(NC(=O)CSc2ccccc2)s1	1.4	1.3	-3.2	5.0
Cc1ccc(O)c(/C=N/NC(=O)CN2CCCC2)c1	2.6	66.5*	14.2	-7.2
CC(C)(C)c1n[nH]c(=S)n(/N=C/c2cccs2)c1=O	18.8	-3.9	-76.9*	-1.6
COc1ccc(CC(=O)NCc2nc(-c3ccccc3)no2)cc1	-5.8	9.6	-76.6*	-0.4
CC1CCCC(NC(=O)CSC2=Nc3ccccc3C3CC=NN23)C1C (stereo not drawn)	-3.9	-0.2	.	-1.2
CC(C)CC#Cc1ccc2c(c1)O[C@H](CN(C)C(=O)c1ccccc1F)[C@@H](C)CN([C@H](C)CO)S2(=O)=O	.	-6.8	.	.
C[C@@H]1CCCCO[C@H](CN(C)Cc2ccc3c(c2)OCO3)[C@@H](C)CN([C@H](C)CO)C(=O)c2cc(NS(=O)(=O)c3cccs3)ccc2O1	.	6.0	.	.
COc1ccc2c(c1)-c1c(ssc1=S)C(C)(C)N2S(=O)(=O)c1ccc(C)cc1	13.1	1.4	26.7	0.3
Cc1nc2ncccn2c1-c1csc(Nc2ccccc2)n1	11.2	57.8*	9.1	-2.9
COc1cc(C(=O)OCC(=O)Nc2nnc(-c3ccccc3)o2)cc(OC)c1OC	4.8	46.9*	9.3	1.5
SMILES	HGIII-sPLA2 inh	ARNT TACC3 PPI	AI-2 QS modul	Rin1-Abl PPI inh
CC(C)NC(=O)N(C)C[C@H]1OCCCC[C@H](C)Oc2ccc(NC(=O)C3CCCCC3)cc2C(=O)N([C@H](C)CO)C[C@H]1C	.	4.3	.	.
O=S(=O)(Nc1ccc(C(F)(F)F)cc1)c1cccs1	-13.8	4.1	-84.9*	-0.5
CCC(=O)NC(c1ccccc1OC)c1ccc2cccnc2c1O (stereo not drawn)	.	33.3	-30.5	13.9*
CC(=O)NC(c1cc(Cl)c2cccnc2c1O)C1CC1 (stereo not drawn)	5.5	68.7*	.	5.9
C[C@@H]1CCCCO[C@@H](CN(C)C(=O)CCCN(C)C)[C@@H](C)CN([C@H](C)CO)C(=O)c2cc(NC(=O)c3ccccc3)ccc2O1	.	1.1	.	.
C=CCNC(=S)NC(=O)c1csc([N+](=O)[O-])c1	8.0	-5.0	-103.8*	0.7
CCCC#Cc1cnc2c(c1)C(=O)N([C@H](C)CO)C[C@H](C)[C@H](CN(C)Cc1ccc(C(=O)O)cc1)O2	.	24.4	.	.
COc1ccc(NC(=O)Nc2ccc3c(c2)C(=O)N(C)C[C@@H](OC)[C@H](C)CN[C@@H](C)CO3)cc1	.	-6.6	.	.
CCNC(=S)N1CCN(c2ccccn2)CC1	1.3	-2.1	12.1	4.4
O=C(C[C@H]1CC[C@@H]2[C@H](COC[C@@H](O)CN2C(=O)Nc2cc(Cl)cc(Cl)c2)O1)NCC1CCCCC1	.	-10.8	.	.

Screening data deposited in PubChem BioAssay by several laboratories.
